The results in this text go back to PubChem BioAssay (Tox21).

Results filed as inconclusive are left out. Activity calls are given as the source filed them. Calls come from the whole dose curve; as a rule, active = well fitted cell-killing curve with a large enough effect in the repeat runs; inconclusive = weak or mixed curves, or effect the other way; inactive = flat fitted curve, though single readings scatter.
% is set by controls: 0 for no effect and ±100 for the full control effect; potency is the fitted concentration of half-maximal effect.

A short description of this assay: qHTS assay to identify small molecule antagonists of the constitutive androstane receptor (CAR) signaling pathway - cell viability counter screen (AID 1224837). Note: nearly all actives have a fitted effect of over 45% in size. The settings on record: HepG2-CYP2B6-hCAR viability, CellTiter-Fluor, 23 h, co-treated with 50 nM CITCO; series mostly up to 92.4 µM; activity change, negative = cytotoxicity: at the top concentration. The text has this: National Center for Advancing Translational Sciences [NCATS]
NIH Chemical Genomics Center [NCGC]
U.S. Environmental Protection Agency [EPA]
National Institutes of Environmental Health Sciences [NIEHS]
National Toxicology Program [NTP]
U.S. Food and Drug Administration [FDA]
The constitutive androstane receptor (CAR) is a nuclear receptor which regulates multiple drug metabolizing enzymes (DMEs) and transporters. Activating CAR will generally increase the transcription and subsequent translation of CYP2B6 and CYP3A4. These two DMEs represent about 50% of the drug metabolizing potential in the body. When CAR is deactivated, the metabolizing potential in the body will decrease, subsequently increasing the toxicity in the body or lowering the therapeutic potential of a pro-drug. Recently, there have also been studies performed indicating CARs role in energy metabolism and cancer therapy. Therefore, inhibiting CARs activity could have a potential effect on diabetes and cancer. Identifying environmental toxins and compounds which modulate CAR, through the use of the Tox21 10K compound collection, will be an important step in determining the toxicity and potential therapeutic effects these factors will have on the human body. To differentiate true CAR antagonists from cytotoxic substances, the assay is multiplexed with a cell viability assay.
Tox21 Assay Protocol Summary:
A double-stable (hCAR and CYP2B6-2.2kb) transfected cell line, derived from human hepatoma (HepG2) cells, was utilized for the duration of the quantitative high-throughput screens. The HepG2-CYP2B6-hCAR cells were dispensed at 2500 cells/4 uL/well in 1536-well white solid bottom plates using a Multidrop Combi. After the assay plates were incubated at 37 C/5% CO2 for 4 hrs, 23 nL of compounds at 15 concentrations (from 5-48 columns) or positive control (from 1 to 4 columns) were transferred to the assay plates using a Pintool station. One uL of CITCO (final concentration = 50 nM) was added, using a Flying Reagent Dispenser, inside each well. After a 23 hr incubation period at 37 C/5% CO2, 1 uL of CellTiter-Fluor reagent was added into each well of the assay plates using a Flying Reagent Dispenser. The fluorescence intensity in the plates was then measured using a ViewLux plate reader.
On the technique in general: Quantitative high-throughput screening tests each substance at several concentrations.
`CCCCCCCCN`: the “activity change, negative = cytotoxicity” value was 4.05% (inactive).
For `C[C@@H](O)[C@H]1C(=O)N2C(C(=O)O)=C([C@H]3CCCO3)S[C@H]12`, the “activity change, negative = cytotoxicity” value was 0.609% [at 42.5 µM] (inactive).
With `Cc1ccc(CO)cc1`, the “activity change, negative = cytotoxicity” value was 4.59% (inactive).
The same measure, in the same setting: to `O=C(/C=C/c1ccc(O)c(O)c1)O[C@@H]1C[C@@](OC(=O)/C=C/c2ccc(O)c(O)c2)(C(=O)O)C[C@@H](O)[C@@H]1O` belongs 2.48% [at 42.5 µM] (inactive); to `C/C=C\C/C=C/CCCCCCCCOC(C)=O`, -2.25% (inactive).
As for `CN1CC(=O)N2[C@H](c3ccc4c(c3)OCO4)c3[nH]c4ccccc4c3C[C@@H]2C1=O`, the “activity change, negative = cytotoxicity” value was 1.76% [at 42.5 µM] (inactive).
Same read-out and setting: under `Cc1cc(O)c(C)c(C)c1O` stands 1.74% [at 42.5 µM] (inactive).
Turning to `NCCNCCO`, the “activity change, negative = cytotoxicity” value is 2.51% (inactive).
With `O=[N+]([O-])c1ccc(O/N=C/c2cc(Br)c(O)c(Br)c2)c([N+](=O)[O-])c1`, the Potency was 34.2 µM (active).
In the case of `CN1C(=O)OC(C)(C)C1=O`, the “activity change, negative = cytotoxicity” value was 0.239% (inactive).
Same read-out and setting: to `CCOC(=O)c1ccc(I)cc1` belongs -0.756% (inactive); to `COc1cc(N)c(Cl)cc1C(=O)NC1CCN(CCCOc2ccc(F)cc2)CC1OC` (stereo not given), -19.6% [at 42.5 µM] (inactive).
Take `O=C1c2ccccc2C(=O)N1CCc1noc(-c2ccc(CN3CCCCCC3)s2)n1`: the “activity change, negative = cytotoxicity” value was -18.1% (inactive).
With `O=C1NCCN1CCO`, the “activity change, negative = cytotoxicity” value was 3.44% (inactive).
On the same count and under the same terms, to `Cc1cc(C)c(N)cc1C` belongs -0.733% (inactive).
With `OC(CCN1CCCC1)(c1ccccc1)C1CCCCC1` (stereo not given), the “activity change, negative = cytotoxicity” value is -24.8% [at 42.5 µM] (inactive).
Turning to `C[C@H]1C[C@H](O)c2ccsc2S1(=O)=O`, the “activity change, negative = cytotoxicity” value was 7.17% [at 42.5 µM] (inactive).
Turning to `CCC(C)COC(=O)CC(C)C` (stereo not given), the “activity change, negative = cytotoxicity” value is -5.07% (inactive).
Same read-out and setting: under `Cc1ccccc1S` stands 0.369% [at 42.5 µM] (inactive).
Regarding `Nc1ccc(N=Nc2ccccc2)c(N)c1`, the Potency was 53.3 µM (active).
With `CCOC(C)=O`, the “activity change, negative = cytotoxicity” value was 0.146% (inactive).
Regarding `Cc1[nH]cnc1CN1CCc2c(c3ccccc3n2C)C1=O`, the “activity change, negative = cytotoxicity” value is -6.44% [at 42.5 µM] (inactive).
On to `CC(=O)Oc1ccc([N+](=O)[O-])cc1CCl`, for which the Potency was 30.6 µM (active).
As to `OCCN1CCN(CCCN2c3ccccc3Sc3ccc(Cl)cc32)CC1`, the Potency is 29.8 µM (active).
As for `COC(=O)C1=C(C)NC(C)=C(C(=O)O[C@@H]2CCCN(Cc3ccccc3)C2)[C@@H]1c1cccc([N+](=O)[O-])c1`, the “activity change, negative = cytotoxicity” value is -20.2% [at 42.5 µM] (inactive).
In the case of `CC(C)C=O`, the “activity change, negative = cytotoxicity” value is 0.769% (inactive).
Still for that read-out and setting: under `Cc1ccc(Cl)c(Nc2ccccc2C(=O)O)c1Cl` stands 3.13% [at 42.5 µM] (inactive); under `CC(C)C(O)(c1ccc(OC(F)(F)F)cc1)c1cncnc1` (stereo not given), 1.14% (inactive).
With `Clc1cc(Cl)nc(Cl)n1`, the “activity change, negative = cytotoxicity” value is -4.71% (inactive).
Still for that read-out and setting: under `O=C(O)c1cccc(-c2noc(-c3ccccc3F)n2)c1` stands 5.6% [at 42.5 µM] (inactive).
Take `O=[N+]([O-])c1cc(C2CCCCC2)c(O)c([N+](=O)[O-])c1`: the Potency is 15.3 µM (active).
Regarding `O=C1c2ccccc2C(=O)C1c1nc2ccccc2c(Br)c1O`, the “activity change, negative = cytotoxicity” value was 2.03% (inactive).
For the compound `CC=C(Cl)Cl`, the “activity change, negative = cytotoxicity” value was 4.82% (inactive).
Regarding `CCOC(=O)c1ccccc1C(=C1C=C(Br)C(=O)C(Br)=C1)c1cc(Br)c(O)c(Br)c1`, the “activity change, negative = cytotoxicity” value is -5.88% [at 42.5 µM] (inactive).
The same measure, in the same setting: under `Cc1ccccc1N=C(N)Nc1ccccc1C` stands -7.86% (inactive); under `O=C(O)C[C@H](NC(=O)OCc1ccccc1)C(=O)O`, 2.9% (inactive).
Same read-out and setting: under `O=c1[nH]ncc2ccccc12` stands 4.73% (inactive).
The same measure, in the same setting: under `C=C1C[C@@]23CC[C@H]4[C@@](C)(CCC[C@@]4(C)C(=O)O[C@@H]4O[C@H](CO)[C@@H](O)[C@H](O)[C@H]4O)[C@@H]2CC[C@]1(O[C@@H]1O[C@H](CO)[C@@H](O)[C@H](O[C@@H]2O[C@H](CO)[C@@H](O)[C@H](O)[C@H]2O)[C@H]1O[C@@H]1O[C@H](CO)[C@@H](O)[C@H](O)[C@H]1O)C3` stands 0.4% (inactive); under `Cc1ccco1`, -1.02% (inactive); under `CC1(C)O[C@@H]2C[C@H]3[C@@H]4C[C@H](F)C5=CC(=O)C=C[C@]5(C)[C@H]4[C@@H](O)C[C@]3(C)[C@]2(C(=O)CO)O1`, -12.9% [at 42.5 µM] (inactive).
